Laboratory results reported in PubChem BioAssay AID1159580 (chemical genetic matrix, 2015).
Among all 5,500 compounds or so, about 2,000 (36%) were called active. Inconclusive results (about 18%) are left out. Rule as the data show it: active = normalized growth mostly below about 0.91 (no sharp cut-off); inconclusive = no clear call, values can overlap the other calls; inactive = mostly above about 0.92. This is one part of the list.

Assay: chemical genetic growth profiling, strain panel (AID 1159580);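 also: tested at 20 µM; growth read once vehicle control cultures reached saturation at 30 °C; 1 = growth at the plate median or of vehicle wells; lower values mean less growth of the strain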
Details: S. cerevisiae deletion strains, growth OD

Measured: normalized growth

C/C=C\C1=C(C(=O)O)N2C(=O)C(NC(=O)C(N)c3ccc(O)cc3)C2SC1 (centres undefined)
inactive: locus YAL021C, strain ccr4, active compounds read low 0.983 | locus YAL026C, strain drs2, active compounds read low 1.01 | locus YAL030W, strain snc1, active compounds read low 1 | locus YBL061C, strain skt5, active compounds read low 1.02 | locus YBR009C, strain hhf1, active compounds read low 1.01 | locus YBR023C, strain chs3, active compounds read low 1.01 | locus YBR171W, strain sec66, active compounds read low 1.01 | locus YBR231C, strain swc5, active compounds read low 1.01 | locus YBR279W, strain paf1, active compounds read low 1 | locus YCL011C, strain gbp2, active compounds read low 1 | locus YCL016C, strain dcc1, active compounds read low 1 | locus YCL061C, strain MRC1, active compounds read low 1 | locus YCL069W, strain vba3, active compounds read low 1.01 | locus YCR088W, strain abp1, active compounds read low 1.01 | locus YDL005C, strain med2, active compounds read low 1 | locus YDL040C, strain nat1, active compounds read low 1.01 | locus YDR001C, strain nth1, active compounds read low 1.01 | locus YDR069C, strain doa4, active compounds read low 0.995 | locus YDR137W, strain rgp1, active compounds read low 1.01 | locus YDR159W, strain sac3, active compounds read low 0.987 | locus YDR195W, strain ref2 0.978 | locus YDR297W, strain sur2, active compounds read low 1 | locus YDR334W, strain swr1, active compounds read low 1.01 | locus YDR335W, strain msn5, active compounds read low 1.01 | locus YDR392W, strain spt3, active compounds read low 0.991 | locus YEL003W, strain gim4, active compounds read low 1 | locus YEL037C, strain rad23, active compounds read low 1.01 | locus YEL061C, strain CIN8 (second series), active compounds read low 1 | locus YER015W, strain faa2, active compounds read low 1 | locus YER016W, strain bim1, active compounds read low 1.01 | locus YER111C, strain swi4, active compounds read low 0.996 | locus YER155C, strain BEM2 (second series), active compounds read low 1.01 | locus YFR010W, strain ubp6, active compounds read low 1.02 | locus YGL167C, strain pmr1, active compounds read low 1.01 | locus YGL173C, strain kem1, active compounds read low 1 | locus YGL227W, strain vid30, active compounds read low 1.01 | locus YGL240W, strain doc1, active compounds read low 0.988 | locus YGL253W, strain hxk2, active compounds read low 1.01 | locus YHR013C, strain ard1, active compounds read low 0.997 | locus YHR027C, strain rpn1, active compounds read low 0.993 | locus YHR030C, strain SLT2, active compounds read low 1.02 | locus YHR079C, strain IRE1, active compounds read low 1.04 | locus YHR142W, strain chs7, active compounds read low 1.03 | locus YJL092W, strain hpr5, active compounds read low 1.01 | locus YJL095W, strain BCK1 (second series), active compounds read low 0.998 | locus YJL095W, strain BCK1, active compounds read low 0.997 | locus YJL115W, strain asf1, active compounds read low 0.999 | locus YJL129C, strain trk1, active compounds read low 1.02 | locus YJL154C, strain vps35, active compounds read low 1.01 | locus YJL164C, strain tpk1, active compounds read low 1.02 | locus YJL166W, strain qcr8, active compounds read low 1 | locus YJR066W, strain TOR1, active compounds read low 0.982 | locus YKL160W, strain elf1, active compounds read low 1 | locus YKR026C, strain gcn3, active compounds read low 1 | locus YKR091W, strain srl3, active compounds read low 1 | locus YLL001W, strain dnm1, active compounds read low 1.01 | locus YLL026W, active compounds read low 0.999 | locus YLL041C, strain sdh2, active compounds read low 1.03 | locus YLR027C, strain aat2, active compounds read low 1.01 | locus YLR113W, strain HOG1, active compounds read low 0.957 | locus YLR221C, strain rsa3, active compounds read low 1 | locus YLR258W, strain gsy2, active compounds read low 1.02 | locus YLR262C, strain YPT6 (second series), active compounds read low 1.01 | locus YLR320W, strain mms22, active compounds read low 1.02 | locus YLR342W, strain FKS1, active compounds read low 1 | locus YLR357W, strain rsc2, active compounds read low 1.01 | locus YLR370C, strain arc18, active compounds read low 1.02 | locus YLR384C, strain iki3, active compounds read low 1.02 | locus YML120C, strain ndi1, active compounds read low 1.02 | locus YMR058W, strain fet3, active compounds read low 1.01 | locus YMR125W, strain sto1, active compounds read low 1.02 | locus YMR129W, active compounds read low 1.01 | locus YMR205C, strain PFK2, active compounds read low 1.02 | locus YMR231W, strain pep5, active compounds read low 1 | locus YNL071W, strain lat1, active compounds read low 1.01 | locus YNL183C, strain NPR1, active compounds read low 0.959 | locus YNL209W, strain ssb2, active compounds read low 0.997 | locus YNL248C, strain rpa49, active compounds read low 1.02 | locus YNL322C, strain KRE1 (second series), active compounds read low 0.994 | locus YNR049C, strain mso1, active compounds read low 1.03 | locus YOR001W, strain rrp6, active compounds read low 1.02 | locus YOR070C, strain gyp1, active compounds read low 1.01 | locus YOR080W, strain dia2, active compounds read low 1.01 | locus YOR083W, strain WHI5, active compounds read low 1.01 | locus YOR106W, strain vam3, active compounds read low 0.997 | locus YOR231W, strain MKK1, active compounds read low 1.01 | locus YOR265W, strain rbl2, active compounds read low 1.02 | locus YOR270C, strain vph1, active compounds read low 1.04 | locus YOR290C, strain snf2, active compounds read low 1 | locus YPL051W, strain arl3, active compounds read low 1.01 | locus YPL078C, strain atp4, active compounds read low 1.02 | locus YPL106C, strain sse1, active compounds read low 1 | locus YPL240C, strain hsp82, active compounds read low 1.01 | locus YPL256C, strain CLN2, active compounds read low 1.04
